# Results filed as inconclusive are left out. Unmarked numbers belong to inactive results. Calls come from the whole dose curve.
# Assay: Cell Viability - HepG2 (AID 433);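 note: cells exposed to compound for 40 hours; potency for ATP loss meaning cytotoxicity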
# Conditions: qHTS
# Outline: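 Read-out is luciferase-based quantitation of cellular ATP as a measure of viable HepG2 cells after 40 h treatment at 37 °C. Signal decrease is scaled between DMSO-only and 100 uM tamoxifen controls, with AC50 fitted by the Hill equation.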
# Potency is the fitted concentration of half-maximal effect.
row,SMILES,Potency
1,O=C(O)C(Br)Br,> 92 µM
2,Cc1ccc(OP(=O)(Oc2ccc(C)cc2)Oc2ccc(C)cc2)cc1,> 92 µM
3,Oc1c(Cl)c(Cl)cc(Cl)c1Cl,> 92 µM
4,Nc1ccc(Cc2ccc(N)c(Cl)c2)cc1Cl,> 92 µM
5,Brc1ccc(Oc2ccc(Br)cc2Br)c(Br)c1,> 92 µM
6,O=[N+]([O-])c1c(Cl)c(Cl)c(Cl)c(Cl)c1Cl,> 92 µM
7,C=CC(=O)OCCO,> 92 µM
8,O=[N+]([O-])c1ccc(O)c([N+](=O)[O-])c1,> 92 µM
9,CC(C)[N+](=O)[O-],> 92 µM
10,CCCC[N+](=O)[O-],> 92 µM
11,Nc1cc(Cl)ccc1O,> 92 µM
12,N#CC(Cl)(Cl)Cl,> 92 µM
13,CCCCC(CC)COC(=O)c1ccc(C(=O)OCC(CC)CCCC)c(C(=O)OCC(CC)CCCC)c1 (stereo not given),> 92 µM
14,O=C(O)C(Br)CBr (stereo not given),> 92 µM
15,Nc1c(Br)cc([N+](=O)[O-])cc1[N+](=O)[O-],> 92 µM
16,O=[N+]([O-])c1ccccc1CCl,> 92 µM
17,Cc1cc(C)cc(OP(=O)(Oc2cc(C)cc(C)c2)Oc2cc(C)cc(C)c2)c1,> 92 µM
18,N#CC(Br)Br,> 92 µM
19,COP(=S)(OC)SCn1nnc2ccccc2c1=O,> 92 µM
20,Nc1ccc([N+](=O)[O-])cc1N,> 92 µM
21,Cc1cc(N=Nc2ccccc2C)ccc1N,> 92 µM
22,O=[N+]([O-])c1cc(Cl)c(Cl)c(Cl)c1,> 92 µM
23,CC(C)(COCC1CO1)COCC1CO1 (stereo not given),> 92 µM
24,CC(C)(C)OOC(=O)c1ccccc1,> 92 µM
25,COC(C)(C)C,> 92 µM
26,C(CCOCC1CO1)COCC1CO1 (stereo not given),> 92 µM
27,CN(C)c1ccc(N)cc1,> 92 µM

# Assay: Cell Viability - MRC5 (AID 434);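 note: cells exposed to compound for 40 hours at 37 °C; potency reflects cytotoxicity seen as loss of intracellular ATP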
# Conditions: MRC5 lung fibroblast viability, qHTS
# Outline: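 MRC5 normal human lung fibroblasts (1500/well) were treated with compounds for 40 hr at 37 °C in complete medium, and viable cells were measured as intracellular ATP by CellTiter-Glo luminescence. AC50 came from Hill fits, normalized to DMSO and 100 uM tamoxifen.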
row,SMILES,Potency
1,O=C(O)C(Br)Br,> 92 µM
2,Cc1ccc(OP(=O)(Oc2ccc(C)cc2)Oc2ccc(C)cc2)cc1,> 92 µM
3,Oc1c(Cl)c(Cl)cc(Cl)c1Cl,> 92 µM
4,Nc1ccc(Cc2ccc(N)c(Cl)c2)cc1Cl,> 92 µM
5,CN(C)c1ccc(N(C)C)cc1,> 92 µM
6,Brc1ccc(Oc2ccc(Br)cc2Br)c(Br)c1,> 92 µM
7,O=[N+]([O-])c1c(Cl)c(Cl)c(Cl)c(Cl)c1Cl,> 92 µM
8,CN1CSC(=S)N(C)C1,> 92 µM
9,C=CC(=O)OCCO,> 92 µM
10,CC(C)Br,> 92 µM
11,CC(C)[N+](=O)[O-],> 92 µM
12,Cc1cc(-c2cc(C)c(N)c(C)c2)cc(C)c1N,> 92 µM
13,Nc1cc(Cl)ccc1O,> 92 µM
14,CCN(N=O)C(N)=O,> 92 µM
15,N#CC(Cl)(Cl)Cl,> 92 µM
16,CCCCC(CC)COC(=O)c1ccc(C(=O)OCC(CC)CCCC)c(C(=O)OCC(CC)CCCC)c1 (stereo not given),> 92 µM
17,O=C(O)C(Br)CBr (stereo not given),> 92 µM

row,SMILES,Potency
1,Nc1c(Br)cc([N+](=O)[O-])cc1[N+](=O)[O-],> 92 µM
2,O=[N+]([O-])c1ccccc1CCl,> 92 µM
3,Cc1cc(C)cc(OP(=O)(Oc2cc(C)cc(C)c2)Oc2cc(C)cc(C)c2)c1,> 92 µM
4,N#CC(Br)Br,> 92 µM
5,O=C(O)C(Cl)Br (stereo not given),> 92 µM
6,Nc1ccc([N+](=O)[O-])cc1N,> 92 µM
7,O=C(O)c1cccc(Cl)c1,> 92 µM
8,Cc1cc(N=Nc2ccccc2C)ccc1N,> 92 µM
9,O=[N+]([O-])c1cc(Cl)c(Cl)c(Cl)c1,> 92 µM
10,CC(C)(COCC1CO1)COCC1CO1 (stereo not given),> 92 µM
11,Cc1ccc2c(c1N)C(=O)c1ccccc1C2=O,> 92 µM
12,COc1ccccc1N,> 92 µM
13,CC(C)(C)OOC(=O)c1ccccc1,> 92 µM
14,c1ccc(N=NNc2ccccc2)cc1,> 92 µM
15,COC(C)(C)C,> 92 µM
16,C(CCOCC1CO1)COCC1CO1 (stereo not given),> 92 µM
